# Results published in PubChem BioAssay AID686978 (National Center for Advancing Translational Sciences (NCATS), 2013).
# Screen size: about 420,000 compounds; about 64,000 (15%) were called active. Not shown: some 27% with an inconclusive outcome. Calls come from the whole dose curve; as a rule, active = well fitted inhibition curve with a large enough effect; inconclusive = small, poorly fitted or top-dose-only effect; inactive = flat fitted curve, though single readings scatter. Only a sample is shown. Entries that show only a call come without a potency.
# Experiment: qHTS for Inhibitors of human tyrosyl-DNA phosphodiesterase 1 (TDP1): qHTS in cells in absence of CPT; note: nearly all actives have a fitted effect of over 55% in size
# Conditions: DT40 Tdp1-/- hTDP1 cells, no CPT, ATP luminescence, 48 h; activity change, negative = growth inhibition: at 46.2 µM (top of the series)
# Outline: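 Luminescent ATP content (CellTiter-Glo) served as the growth readout. Knockout chicken DT40 cells expressing human TDP1 were exposed to compounds without camptothecin for a minimum 48 hr at 37 °C.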
# Potency is the fitted concentration of half-maximal effect.
row,Structure (SMILES),Potency
1,O=C(NNC(=S)Nc1ccc(Br)cc1Cl)c1ccco1,inactive
2,O=P(O)(CP(=O)(c1ccccc1)c1ccccc1)c1ccccc1O,inactive
3,COc1cc(/C=C(\C#N)c2nc3ccccc3[nH]2)ccc1O,23.1 µM (active)
4,COc1ccc(C2CC(c3cccc(OC)c3)=NN2c2ccc(S(N)(=O)=O)cc2)cc1 (centres undefined),inactive
5,CC1CCCN(C(C(=O)Nc2ccc(C(C)C)cc2)c2ccc3c(c2)OCO3)C1 (centres undefined),18.4 µM (active)
6,CN(CC(=O)NNC(=O)CNC(=O)c1ccccc1Cl)S(=O)(=O)c1ccc(Cl)cc1,inactive
7,C[C@@H]1NS(=O)(=O)c2cc(Cl)ccc2O[C@@H]1c1ccccc1,inactive
8,Cc1n[nH]c(=O)c2c(NC(=O)CSc3ccccc3F)oc(C)c12,inactive
9,COc1ccc(-c2noc(-c3ccc(C)cc3)n2)cc1,inactive
10,O=C(COC(=O)/C=C/c1ccc(Cl)cc1)NC1CCS(=O)(=O)C1 (centres undefined),18.4 µM (active)
11,COc1ccccc1CNC(=O)COC(=O)CNS(=O)(=O)c1ccc(NC(C)=O)cc1,inactive
12,COc1cc(NC(=O)c2noc3c2CSc2ccccc2-3)cc(OC)c1OC,8.2 µM (active)
13,Nc1ccc2nn(-c3ccc(Cl)cc3)nc2c1,9.2 µM (active)
14,CC(C)Oc1ccc(C2NC(=O)NC2=O)cc1 (centres undefined),inactive
15,Cc1coc2cc3oc(=O)c(CCC(=O)O)c(C)c3cc12,inactive
16,O=S1(=O)CC(N2CCSCC2)CN1Cc1cn(Cc2cccc(Cl)c2)nn1 (centres undefined),inactive
17,Cc1noc(C)c1C(=O)OCC(=O)N1CCN(S(=O)(=O)c2ccc3ccccc3c2)CC1,inactive
18,COc1ccc(NC(=O)CN(C)C(=O)CNC(=O)C2CCCCC2)cc1,inactive
19,O=C(NCC1(N2CCCCC2)CCCCC1)c1ccc(NS(=O)(=O)c2ccc(F)cc2)cc1,inactive
20,CC(Cc1ccccc1)C(=O)N(C)Cc1ccccc1 (centres undefined),inactive
21,COc1ccccc1N1CCN(/N=C/c2ccc(O)cc2O)CC1,inactive
22,Cc1nnc(SCC(=O)Nc2cccc(N)c2)n1-c1ccccc1,inactive
23,CC(=O)Nc1ccc(NC(=O)CS(=O)(=O)c2cn(CC(=O)N3CCCCC3)c3ccccc23)cc1,inactive
24,COc1ccc(F)cc1S(=O)(=O)N1CCCCC1,inactive
25,CCOCCn1c(-c2ccccc2)nc2ccccc21,18.4 µM (active)
26,CN1CCN(C(=O)c2ccc(NC(=O)c3ccc(Br)o3)cc2)CC1,inactive

row,Structure (SMILES),Potency
1,O=[N+]([O-])c1ccc(N2CCOCC2)cc1,inactive
2,O=C(C1CCC1)N1CCN(c2ccccc2)CC1,inactive
3,CC(C)NC(=O)N1CC[C@@]2(CCCN(C(=O)c3cccc(F)c3)C2)C1,inactive
4,CCOC(=O)COc1ccc([N+](=O)[O-])cc1,inactive
5,CN(CC(=O)Nc1ccc(S(=O)(=O)N2CCCC2)cc1)Cc1ccc(Cl)c(Cl)c1,18.4 µM (active)
6,CC(=O)Nc1cccc(/C(C)=N/NC(=O)c2c(-c3ccccc3Cl)noc2C)c1,13 µM (active)
7,COC(=O)c1sccc1N/N=C(\C)c1ccc(F)c(Cl)c1,inactive
8,CCOc1ccc(-n2c(SCC(=O)Nc3ccc(OC)cc3)nc3sc4c(c3c2=O)CCN(C)C4)cc1,inactive
9,COCCNC(=O)CCCn1c(=O)c2ccccc2n(Cc2cccc([N+](=O)[O-])c2)c1=O,inactive
10,COC(=O)c1cc(OCC(=O)NC2CCCc3ccccc32)cc(C(=O)OC)c1 (centres undefined),inactive
11,CCCNC(=O)CN(Cc1ccccc1F)S(=O)(=O)c1ccc(C)cc1,inactive
12,COC(=O)CSc1nnc(NC(=O)CCc2ccccc2)s1,inactive
13,COc1ccc(C2CC(=O)Nc3c2c(=O)nc2c(C)cccn32)cc1OC (centres undefined),inactive
14,COc1ccc(-c2nc3cnccn3c2NC2CCCCC2)cc1-c1cccc(Cl)c1,25.9 µM (active)
15,CCC1CN(CCNC(=O)c2cccc(C)n2)Cc2cc(OC)ccc2O1 (centres undefined),inactive
16,C=CCNC(=O)/C(=C\c1cccc([N+](=O)[O-])c1)NC(=O)c1ccccc1,inactive
17,Cc1ccc(S(=O)(=O)n2cnc3ccccc32)c(C)c1,inactive
18,O=c1c2ccccc2ncn1CCc1ccncc1,inactive
19,NC(Cc1ccc(F)cc1)c1csc(Nc2nncc3ccccc23)n1 (centres undefined),4.11 µM (active)
20,COCc1c(C(=O)N/N=C/C2CC=CCC2)nnn1-c1nonc1N (centres undefined),inactive
21,COc1ccccc1-n1c(SCC(=O)Nc2cccc(C(=O)O)c2)nnc1-c1ccccc1O,inactive
22,COC(=O)c1cc2occc2n1Cc1nc(-c2ccccc2C)oc1C,inactive
23,CC(C)Cn1cnc2c1c(=O)n(CC(=O)NN)c(=O)n2Cc1ccccc1,inactive
24,O=C(O)C(=Cc1ccc([N+](=O)[O-])cc1)CCc1ccccc1,inactive
25,O=C1CN(C(=O)COC(=O)/C=C/c2ccc(F)cc2)c2ccccc2N1,inactive
26,COC(=O)c1ccc(COc2cc([N+](=O)[O-])cc3cccnc23)cc1,inactive

row,Structure (SMILES),Potency
1,O=C1NC(Cc2ccccc2)c2nc3ccc(Br)cc3c(=O)n2-c2cc3ccccc3cc21 (centres undefined),7.31 µM (active)
2,Cc1ccc(S(=O)(=O)NCCSC(C)(C)C)cc1,inactive
3,Cc1cc(C)cc(NS(=O)(=O)c2ccc(F)cc2)c1,inactive
4,COc1ccc(CN2CCCC(CNC(=O)c3ccc(F)cc3)C2)cc1OC (centres undefined),inactive
5,CC(=O)NS(=O)(=O)c1ccc2c(c1)Cc1cc(S(=O)(=O)NC(C)=O)ccc1-2,inactive
6,COc1ccc(C)cc1S(=O)(=O)NC1CCCCC1,inactive
7,O=C(c1cccs1)N1C[C@H](n2cc(C3CC3)nn2)[C@@H](O)C[C@@H]1c1ccccc1,inactive
8,Cc1ccc(C(=O)NNC(=O)C(C)Oc2ccc3ccccc3c2)o1 (centres undefined),inactive
9,O=S(=O)(Nc1ccccc1Br)c1cccs1,inactive
10,COc1ccc(-c2nc3sc(CCNS(=O)(=O)c4ccc(F)c(C)c4)c(C)n3n2)cc1,20.6 µM (active)
11,CC(C)c1c(O)nc(SCCOc2ccc(Cl)cc2)[nH]c1=O,inactive
12,COc1ccccc1Nc1nnc(SC(C)C(=O)NC2CC2)s1 (centres undefined),inactive
13,CC(=O)Nc1ccc(-c2nc3ccccc3o2)cc1,inactive
14,CCOC(=O)c1c(NC(=O)CSc2nnc(CNc3ccc(C)cc3C)o2)sc(C)c1C,inactive
15,Cc1cc2c(cc1C)[n+](C)cn2CC(O)COCC1CC=CCC1 (centres undefined),1.84 µM (active)
16,O=c1[nH]c(-c2cccs2)nc2ccccc12,inactive
17,Cn1nccc1/C=N\NC(=O)c1ccc(Cl)cc1,inactive
18,CC(C)c1ccc(NC(=O)NC2CCCCC2)cc1,20.6 µM (active)
19,COc1ccccc1CC(=O)NCCc1c[nH]c2ccccc12,inactive
20,COc1ccc(CCNS(=O)(=O)c2cn(C)nc2C)cc1,inactive
21,Cc1c(Cl)cccc1NC(=O)C1CCCN(c2ncnc3onc(C)c23)C1 (centres undefined),6.51 µM (active)
22,O=C(CN1CCc2cc3c(cc2C1)OCCCO3)Nc1ccccc1,25.9 µM (active)
23,CCN(CC)CCCNC(=O)Cn1cnc2sc(C)c(S(=O)(=O)N3CCN(c4ncccn4)CC3)c2c1=O,inactive
24,C/C(=N\NS(=O)(=O)c1cccc([N+](=O)[O-])c1)c1cc2ccccc2o1,inactive
25,COc1ccccc1OCC(=O)O/N=C(\N)c1ccccn1,inactive
26,COC(=O)N/N=C/c1c[n+]([O-])c2ccccc2[n+]1[O-],0.0422 µM (active)

row,Structure (SMILES),Potency
1,CCCCc1nc2ccccc2c(NC(=O)CN2CCN(C)CC2)c1CCC,inactive
2,Cc1ccc(NC(=O)CCOc2ccccc2)cc1S(=O)(=O)Nc1ccccc1Cl,inactive
3,COC(=O)C1=C(NC(=O)C(C)(C)C)CCS1,inactive
4,O=S(=O)(c1cccc(C(F)(F)F)c1)N1c2ccccc2-n2cccc2C1c1cccnc1 (centres undefined),18.4 µM (active)
5,O=C(COC(=O)Cn1cnc2ccccc21)Nc1cccc2c1C(=O)c1ccccc1C2=O,9.2 µM (active)
6,CN1CCN(S(=O)(=O)c2ccc(Nc3ccc(F)cc3)nc2)CC1,inactive
7,Cc1ccc(OC(=O)c2cncc(Br)c2)c(C)c1,inactive
8,COc1ccc(/C=C2\SC(=S)N(CCC(=O)Nc3cccc(C(=O)O)c3)C2=O)cc1OC,inactive
9,CCn1c2c(c(=O)n3ncc(C(=O)N4CCN(c5ccccc5)CC4)c13)CN(Cc1ccc(OC)cc1)CC2,16.4 µM (active)
10,Nc1ccc(-c2nnc(-c3ccccc3)o2)cc1,inactive
11,C=CCc1ccccc1OCC(=O)N/N=C/c1ccccc1OCC,inactive
12,CC(=O)Nc1cccc(C(=O)OCN2C(=O)c3ccccc3C2=O)c1,inactive
13,COc1ccc(Br)cc1S(=O)(=O)N1CCN=C1C,inactive
14,CCN1C(=O)[C@H]2[C@@H](c3ccc(C(F)(F)F)cc3)N[C@]3(CCCN(Cc4ccc(Br)cc4)C3=O)[C@H]2C1=O,9.2 µM (active)
15,O=C(COC(=O)c1cncc(Br)c1)Nc1ccc(S(=O)(=O)N2CCOCC2)cc1,inactive
16,CCN(CC)CC(=O)Nc1nn(-c2ccccc2)nc1C(N)=O,inactive
17,COc1cccc(OC)c1C(=O)N1CCN(Cc2ccccc2F)CC1,inactive
18,CCC(=O)c1ccc(OCC(O)CN2CC(C)OC(C)C2)cc1 (centres undefined),inactive
19,COc1cc(NC(=O)CSc2nc3nc(C)c(Cc4ccc(C)cc4)c(C)n3n2)cc(OC)c1OC,10.3 µM (active)
20,COc1ccc(OC)c(C(=O)c2ccc(C(=O)O)cc2)c1,inactive
21,Cn1ccc(NC(=O)Nc2ccc(Cl)cc2)n1,inactive
22,CCN(CC)C(=O)C(C)N1c2cccc3cccc(c23)S1(=O)=O (centres undefined),16.4 µM (active)
23,Cc1cc(Cl)nc(NC(=O)Nc2cccc(Cl)c2)n1,inactive
24,CCOC(=O)c1cc2occc2n1CC(=O)N1CCN(C(=O)c2ccco2)CC1,inactive
25,CC1CN(C(=O)c2cc(COc3c(F)cccc3F)on2)CCN1C (centres undefined),inactive
26,CCOC(=O)c1cccc(NC(=O)CCn2nnc3ccccc32)c1,inactive
